From PubChem BioAssay (NCI)
The panel holds about 79,000 compounds, 15% with a hit somewhere; the sample as a whole holds those more often. Cut-off read from the data, not from the text of the source: active = growth inhibition above about 70%; inactive = the rest.

Key:
[1] = NCI Yeast Anticancer Drug Screen. Data for the rad50 strain (AID 155);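 note: 0% = growth of vehicle-only cultures of the same strain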; details: S. cerevisiae rad50 strain growth inhibition; at 50.0 µM; stronger effect = higher value
Procedure, shortened: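 Inhibition values express reduced yeast growth in compound-treated cultures relative to vehicle-treated controls.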

[2] = NCI Yeast Anticancer Drug Screen. Data for the mec2-1 strain (AID 157); details: S. cerevisiae mec2-1 strain, at 50.0 µM, stronger effect = higher value
Procedure, shortened: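 Test agents were screened against the mec2-1 yeast strain, with defined DNA repair or cell cycle alteration. Growth was scored as inhibition against vehicle-only controls.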

[3] = NCI Yeast Anticancer Drug Screen. Data for the sgs1 mgt1 strain (AID 161);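 note: 0% = growth of cultures given vehicle only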; details: S. cerevisiae sgs1 mgt1 strain, at 50.0 µM, stronger effect = higher value
Procedure, shortened: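 Read-out: growth inhibition vs vehicle controls. Cells: mutant yeast strain deficient in DNA damage repair.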

[4] = NCI Yeast Anticancer Drug Screen. Data for the cln2 rad14 strain (AID 165);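 note: 0% = growth equal to vehicle treated cultures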; details: S. cerevisiae cln2 rad14 strain, at 50.0 µM, stronger effect = higher value
Procedure, shortened: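 Growth of compound-exposed yeast (cln2 rad14 genotype) measured and expressed as inhibition relative to vehicle.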

[5] = NCI Yeast Anticancer Drug Screen. Data for the bub3 strain (AID 167); details: S. cerevisiae bub3 mutant strain, at 50.0 µM, stronger effect = higher value
Procedure, shortened: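 Steps: expose the mutant yeast strain to compound; grow alongside vehicle-treated cultures; measure growth; express inhibition against the vehicle cultures.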

[6] = NCI Yeast Anticancer Drug Screen. Data for the mlh1 rad18 strain (AID 175); details: S. cerevisiae mlh1 rad18 strain growth inhibition; at 50.0 µM; stronger effect = higher value
Procedure, shortened: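 In this whole-cell yeast screen, a strain with altered DNA damage repair is challenged with compound, and its growth is measured against matched vehicle-treated controls.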

Measured: growth inhibition

CCOC(=O)C(NC(=O)NC(C(=O)OCC)C(=O)OCC)C(=O)OCC
inactive: [1] -16.7% | [2] -20.6% | [3] -6.55% | [4] -4.05% | [5] -7.7% | [6] -17.6%

CC1=CC(=O)N2C(OC[C@@H]2c2ccccc2)O1 (stereo partly specified)
inactive: [1] 3.5% | [2] -11.8% | [3] -12.9% | [4] 9.95% | [5] -18.9% | [6] -21.4%

Nc1nc(N)c(-c2ccc(Cl)cc2)c(CCC(=O)Nc2cccc(C(F)(F)F)c2)n1
inactive: [1] -25.2% | [2] -3.55% | [3] -30% | [4] -0.25% | [5] -17.1% | [6] -21.1%

CCC1([N+](=O)[O-])COC2(CCCCC2)OC1
inactive: [1] 6.95% | [2] 23.7% | [3] -11.4% | [4] -1.35% | [5] 13.6% | [6] -13.1%

CCCC(CCC)C(=O)OCC(=O)c1ccc(-c2ccccc2)cc1
inactive: [1] -1.4% | [2] -2.6% | [3] 5% | [4] -43.9% | [5] 2.7% | [6] -0.1%

CN1CCCNCCN(CCc2ccccn2)CCCN(C)CC1
inactive: [1] 2.75% | [2] -1.5% | [3] -12.5% | [4] -7.75% | [5] 0.15% | [6] 6.65%

CC(=O)Nc1ccc[n+](CC(=O)c2ccc(F)cc2)c1
inactive: [1] -8.95% | [2] 0.85% | [3] 4.35% | [4] -42.6% | [5] -5.45% | [6] 8.65%

O=C1NC(Cc2cccc(I)c2)C(=O)N1c1ccccc1 (stereo unspecified)
inactive: [1] 37.3% | [2] 3.1% | [3] 31.9% | [4] 28.8% | [5] 16.4% | [6] 29.4%

NS(=O)(=O)c1ccc(N=Nc2nc3[nH]c(=O)[nH]c(=O)c3[nH]2)cc1
inactive: [1] 22.3% | [2] -9.2% | [3] 3.05% | [4] -4.85% | [5] -7.2% | [6] 18.6%

CC(COCc1ccccc1)C1OC(C)(C)OC(C#N)C1C (stereo unspecified)
inactive: [1] -1.05% | [2] -1.4% | [3] -4.8% | [4] -20.4% | [5] 11.7% | [6] 14.3%

COc1ccccc1OCC(O)CNc1ccc(Cl)cc1C(=O)c1ccccc1 (stereo unspecified)
inactive: [1] 3.25% | [2] 21.5% | [3] -8.8% | [4] -12% | [5] -2.7% | [6] -19.4%

CC(CN(C)C)N(C)C (stereo unspecified)
inactive: [1] -14.7% | [2] -34.5% | [3] -41.6% | [4] -7.75% | [5] -4.6% | [6] 0.15%

CCCCCCCCCCCCCC(=O)OCCCC
inactive: [1] -25.6% | [2] -54.4% | [3] -59.1% | [4] -143% | [5] -52% | [6] -7.35%

[CH3][Sn]([CH3])([O]C(=O)c1ccc2c(c1)OCO2)[O]C(=O)c1ccc2c(c1)OCO2
inactive: [1] -0.15% | [2] -3.25% | [3] -11% | [4] -12.7% | [5] -9.7% | [6] -9.9%

COc1cc2c(cc1OC)C1CC(O)(c3nccc4cc(OC)c(OC)cc34)CCN1CC2 (stereo unspecified)
inactive: [1] 21.1% | [2] -1.8% | [3] -3.9% | [4] 10.7% | [5] -1.3% | [6] -14.1%

C/C(=N\NC(=O)c1cccnc1)c1cccc(/C(C)=N/NC(=O)c2cccnc2)n1.CC(=O)[O-].CC(=O)[O-].[Zn+2]
inactive: [1] -5.45% | [2] 5.15% | [3] -2.6% | [4] -15.2% | [5] -6.1% | [6] -4%

C[C@]12C=CC(=O)C=C1[C@@H](F)C[C@H]1[C@@H]3CC[C@](O)(C(=O)CO)[C@@]3(C)C[C@H](O)[C@@]12F
inactive: [1] -11.9% | [2] -26.4% | [3] 4.8% | [4] 66.8% | [5] 2.85% | [6] -9.9%

COCCCNC(=S)N/N=C/c1ccccc1O
inactive: [1] -2.4% | [2] -31.1% | [3] 16.6% | [4] 12.2% | [5] 11.2% | [6] 4%

CN(C)CCCNC=O
inactive: [1] -30.2% | [2] -10.9% | [3] -26.2% | [4] -11.2% | [5] -0.45% | [6] 23.6%

CC(=O)OCCOC(=O)Nc1cccc2ccccc12
inactive: [1] -9.85% | [2] -7.9% | [3] -1.3% | [4] 30.9% | [5] 2.65% | [6] -0.6%

O=C(CCCCCC(=O)N1CC(CCl)c2ccc([N+](=O)[O-])cc21)N1CC(CCl)c2ccc([N+](=O)[O-])cc21 (stereo unspecified)
inactive: [1] -28.8% | [2] -39.8% | [3] -15.6% | [4] -4.5% | [5] -2.9% | [6] -55.4%

CC(=O)OCC(C)(C(N)=O)c1ccccc1 (stereo unspecified)
inactive: [1] -36.9% | [2] -9.15% | [3] -5.5% | [4] -32% | [5] -5.9% | [6] 1.85%

N#Cc1ccc(OCCCCOc2ccc([N+](=O)[O-])cc2Cl)cc1
inactive: [1] 5.75% | [2] -10.7% | [3] -19.4% | [4] -3.8% | [5] 4.65% | [6] 20%

CCc1ccc(-n2c(C)nc3[nH]cc(C)c3c2=N)cc1
inactive: [1] -13.6% | [2] -3.35% | [3] -11.9% | [4] -12.3% | [5] -2.65% | [6] -10.4%

CC(=O)c1ccc2ccc3ccccc3c2c1O
inactive: [1] -3.85% | [2] -8.75% | [3] -14.3% | [4] -30.6% | [5] -8.4% | [6] 5.25%

CC1(C)OC2CC3COC(=O)C3CC2O1 (stereo unspecified)
inactive: [1] 9.35% | [2] -4.85% | [3] -8.45% | [4] 1.6% | [5] 30.2% | [6] 17.9%

CNNC1=NS(=O)(=O)c2cc(C(=O)OC)c(Cl)cc2S1
inactive: [1] 8.75% | [2] -2.25% | [3] -9.9% | [4] 0.5% | [5] -6% | [6] 8.25%

c1cc2c3c(c1)CCC3CCC2 (stereo unspecified)
inactive: [1] -50.1% | [2] -48% | [3] -50.9% | [4] 12.8% | [5] -35% | [6] -4.85%

CC(SSc1ccc(C(C)(C)C)cc1)c1ccccc1 (stereo unspecified)
inactive: [1] 9.25% | [2] -14.2% | [3] -11.1% | [4] -35.4% | [5] 10.2% | [6] -1.4%

COc1cc(CSCC(=O)O)ccc1O
inactive: [1] 8.95% | [2] 7.15% | [3] 10.3% | [4] -19.4% | [5] -19.6% | [6] -23.8%

c1ccc(-c2nc3ccccc3nc2SCc2cccnc2)cc1
inactive: [1] 14.4% | [2] -18.1% | [3] -19.7% | [4] -18.2% | [5] -30.8% | [6] -9.8%

O=[N+]([O-])c1ccccc1S(=O)NCc1c(Cl)cccc1Cl (stereo unspecified)
inactive: [1] 14.1% | [2] 13.3% | [3] 24.5% | [4] 22.5% | [5] 5.2% | [6] 24.5%

CCNCCCCNCC
inactive: [1] 4.25% | [2] -14.9% | [3] -18.6% | [4] 8.1% | [5] -3.85% | [6] 2.3%

O=C(O)C12C3CCC(C3)C1(C(=O)O)C1CCC2C1 (stereo unspecified)
inactive: [1] -13.3% | [2] -13.9% | [3] -14.4% | [4] 24.3% | [5] -0.65% | [6] -12.2%

O=C(OCC1OC(OC(=O)c2ccccc2)C(F)C1OC(=O)c1ccccc1)c1ccccc1 (stereo unspecified)
inactive: [1] -2.65% | [2] -18.6% | [3] 7.15% | [4] -20.1% | [5] -8.25% | [6] 7.9%

Cc1nc2ccc(N)cc2oc1=O
inactive: [1] 6.55% | [2] 15.1% | [3] 15.2% | [4] -28.9% | [5] 0.8% | [6] 9.35%

CCc1[nH]c2ccc(C)cc2c1C(=O)c1cccnc1
inactive: [1] 5.3% | [2] -0.15% | [3] 16.4% | [4] 7.2% | [5] 21.3% | [6] 7.6%

COC(=O)c1ccccc1-n1c(-c2ccc([N+](=O)[O-])cc2)csc1=NC(=O)c1cccc([N+](=O)[O-])c1
inactive: [1] -2.15% | [2] -2.15% | [3] 19.4% | [4] -1.05% | [5] -1.15% | [6] 12.7%

O=c1c(O)c(-c2cccnc2)oc2ccc(Cl)cc12
inactive: [1] -2.1% | [2] 17.8% | [3] 12.8% | [4] 21.6% | [5] 16.7% | [6] 0.4%

CC12CS(=O)(=O)CC1O2 (stereo unspecified)
inactive: [1] 1.65% | [2] 3.25% | [3] 2.2% | [4] 1.9% | [5] 2.2% | [6] -13.4%

Cc1cc(Cl)c(Cl)cc1NC(=O)c1ccc(Cl)cc1Cl
inactive: [1] 2.85% | [2] 6.9% | [3] 1.25% | [4] -0.95% | [5] -1.3% | [6] 17.6%
